Hit rate of the full screen: of about 2,300 compounds, about 1,400 (61%) were called active. Not shown: some 29% with an inconclusive outcome. The call rests on the fitted dose curve; in most records, active means well fitted inhibition curve with a large enough effect; inconclusive means small, poorly fitted or top-dose-only effect, or effect the other way; inactive means no such curve, though single readings can be large or run the other way. The set was probably picked from earlier hits. Some of the results follow.
assay: Confirmation screen for delayed death inhibitors of the malarial parasite plastid, 96 hour incubation; further: nearly all actives have a fitted effect of over 60% in size; conditions: P. falciparum luciferase growth in erythrocytes; series mostly up to 28.7 µM
Summary of the method: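 Two-generation (96 h, 37 C) exposure of P. falciparum carrying an integrated firefly luciferase reporter in erythrocytes, 0.1% parasitemia and 2% hematocrit final, Albumax-supplemented RPMI. Luminescence decrease measures growth inhibition.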
Potency means the concentration at half of the fitted maximal effect.

SMILES	Potency
CC#CC#Cc1cccc(=O)o1	3.98 µM (active)
CC1CCCC(NC(=O)c2cc(-c3ccncc3)nc3ccccc23)C1C (stereo not drawn)	11.2 µM (active)
Fc1ccc(CSc2nncn2NCc2ccc3c(c2)OCO3)cc1	inactive
CCc1c(C(=O)NCCc2cccc(C)c2)[nH]c(C)c1C(C)=O	12.6 µM (active)
COc1ccccc1CNC(=O)c1ccc(-c2ccccc2Cl)o1	6.31 µM (active)
COc1cc(CN2CCN(Cc3c[nH]c4ccccc34)CC2CCO)cc(OC)c1 (stereo not drawn)	12.6 µM (active)
CSc1ccccc1OCc1cc(C(=O)NCCn2ccnc2C)no1	inactive
CC(Sc1nc2cc(Cl)ccc2s1)C(=O)Nc1cccc(S(=O)(=O)N2CCOCC2)c1 (stereo not drawn)	12.6 µM (active)
Cc1ccc(Cl)cc1N1CCN(c2cccc[n+]2C)CC1	2 µM (active)
COc1ccccc1-c1cc(C(=O)N/N=C/c2ccc(C)s2)c2ccccc2n1	5.01 µM (active)
Cc1ccc(-c2nc(-c3cccnc3)sc2CC(=O)Nc2ccc(C)c(Cl)c2)cc1	4.47 µM (active)
COC(=O)c1cc(=O)n(Cc2cccs2)c(=Nc2ccccc2)s1	inactive
CN(CCCN1CCOCC1)C(=O)c1ccc2nc(Cc3cccc(Cl)c3)oc2c1	11.2 µM (active)
O=C(CCl)Nc1ccc2c(c1)OCO2	2.51 µM (active)
CCOC(=O)CSc1nnc(NC(=O)c2cccc([N+](=O)[O-])c2)s1	11.2 µM (active)
Cc1onc(-c2c(F)cccc2Cl)c1-c1nnc(-c2ccc(C(F)(F)F)cc2)o1	6.31 µM (active)
CC(=O)NC(=S)Nc1ccccc1C(=O)NC1CCCCC1	12.6 µM (active)
CCC(C)[C@H](NC(=O)[C@H](Cc1ccccc1)n1c(=O)[nH]c2ccccc2c1=O)C(=O)NCC1CCC(C(=O)O)CC1 (stereo partly drawn)	11.2 µM (active)
O=C1NC(=S)S/C1=C\C=C\c1ccc([N+](=O)[O-])o1	2 µM (active)
COc1ccccc1-c1cc(C(=O)N/N=C/c2ccc(C)o2)c2ccccc2n1	inactive

SMILES	Potency
Cc1ccc(NC2CCCN(C(=O)CSc3ccncc3)C2)cc1C (stereo not drawn)	12.6 µM (active)
O=C(CCN1C(=O)C2CC=C(Cl)CC2C1=O)NCc1ccccc1 (stereo not drawn)	inactive
Cn1c(CCn2ccccc2=O)nc2cc(NC(=O)COc3ccccc3)ccc21	10 µM (active)
CCc1nc(SCC(=O)N2c3ccccc3CC2C)c2c(C)c(C)sc2n1 (stereo not drawn)	11.2 µM (active)
Cc1ccccc1NC(=O)CCCn1nc(C)c2c(C)n(-c3ccccc3)nc2c1=O	10 µM (active)
CCOc1ccccc1N(CC(=O)Nc1ccc(S(=O)(=O)N2CCCC2)cc1)S(C)(=O)=O	11.2 µM (active)
Cn1c(CCN2CCCC2)nc2cc(NS(=O)(=O)c3ccc(Cl)cc3)ccc21	6.31 µM (active)
Cc1ccc(CNC(=O)COc2ccccc2-c2ccccc2)cc1	11.2 µM (active)
COc1cc(NCc2ccc3nc(N)nc(N)c3c2C)cc(OC)c1OC	0.199 µM (active)
CC1CCN(CCCNS(=O)(=O)c2cc(Br)cc3c2N(C(=O)C2CC2)CC3)CC1	12.6 µM (active)
Cc1cccc(CCNC(=O)CNS(=O)(=O)c2ccc3nc(C)sc3c2)c1	1.58 µM (active)
C=CCSC(=C(C#N)C#N)c1cc2c([nH]1)CCCC2	4.47 µM (active)
O=C(c1ccc(Cl)cc1)C(Cn1cncn1)C(Sc1ccccc1)c1ccccc1 (stereo not drawn)	12.6 µM (active)
Cc1cccc(Nc2nc3c(S(=O)(=O)c4ccccc4)nnn3c3ccccc23)c1C	3.98 µM (active)
Cn1nnnc1Sc1ncnc2scc(-c3cccc(F)c3)c12	6.31 µM (active)
CCC(=O)Nc1cccc(C2=NOC3(C2)C[C@@H](C(N)=O)N(C(=O)c2cc([N+](=O)[O-])cc([N+](=O)[O-])c2C)C3)c1 (stereo partly drawn)	11.2 µM (active)
COC(=O)c1ccccc1SC1CC(=O)N(c2ccccc2)C1=O (stereo not drawn)	inactive
CCN(CC)CCC[C@H](C)Nc1ccnc2cc(Cl)ccc12	0.501 µM (active)
Cc1c(NC(=O)C(C)Sc2nccn2C)c(=O)n(-c2ccccc2)n1C (stereo not drawn)	inactive
CCC1CCCCN1CCCNC(=O)Cn1c(=O)c2cccn2c2cccnc21 (stereo not drawn)	inactive

SMILES	Potency
COc1ccc(NC(=O)c2c(-c3c(Cl)cccc3Cl)noc2C)c(OC)c1	2.24 µM (active)
c1ccc2c(c1)Nc1cc3ccccc3cc1S2	3.98 µM (active)
COc1ccc(Nc2cc(Cl)ccc2C(=O)O)cn1	inactive
NC(=O)C1CCN(CC(=O)Nc2cccc(C(=O)Nc3cccc(C(F)(F)F)c3)c2)CC1	1.12 µM (active)
CN(CCNC(=O)c1ccc(CS(=O)(=O)c2ccc(Br)cc2)o1)CCc1ccccc1	2 µM (active)
O=C(CCNS(=O)(=O)c1cccc2nonc12)NCCc1ccc(Cl)cc1	11.2 µM (active)
COc1cc(CN2CCN(S(=O)(=O)c3ccccc3)CC2)cc(OC)c1OC	2.24 µM (active)
Cc1ccc(N(Cc2ccco2)C(=O)c2ccc(N3CCCCC3)c([N+](=O)[O-])c2)cc1	10 µM (active)
CCC1CCCCN1CCCNC(=O)c1ccc(CS(=O)(=O)c2ccc(Br)cc2)o1 (stereo not drawn)	5.01 µM (active)
COc1ccc(-c2cc(C(=O)N/N=C/c3ccc4c(c3)OCO4)c3ccccc3n2)c(OC)c1	11.2 µM (active)
C=CCN(CC=C)C(=O)C1CCN(S(=O)(=O)c2ccc(N3CCCC3=O)cc2)CC1	5.01 µM (active)
CCCCCCC1C(C#N)=C(N)OC2=C1C(=O)CCC2 (stereo not drawn)	inactive
O=C(Nc1ccc(Cl)cc1)c1ccc(CN2CCc3ccccc3C2)cc1	14.1 µM (active)
COCCn1c(SCc2csc(-c3ccccc3)n2)nc2ccccc21	12.6 µM (active)
CCO[C@H]1OC(C(=O)N2CCN(Cc3ccc4c(c3)OCO4)CC2)=C[C@@H](c2ccc(C(F)(F)F)cc2)[C@@H]1CCCO	2 µM (active)
O=C(Oc1nsnc1N1CCCCC1)N1CCOCC1	10 µM (active)
COc1ccc(NC(=O)CSc2ccc(-c3ccco3)nn2)c(OC)c1	11.2 µM (active)
COC(=O)C1=C(C)NC2=C(C(=O)CC(c3cccs3)C2)C1c1ccsc1 (stereo not drawn)	12.6 µM (active)

Source: PubChem BioAssay AID504848 (National Center for Advancing Translational Sciences (NCATS), 2011)
